High-throughput results: PubChem, several laboratories
An excerpt weighted towards active compounds, which were near 3.2% of everything screened.
APOBEC3G inh: APOBEC3G DNA deaminase inhibitors, primary screen, biochemical, fluorescence, single-stranded DNA substrate, uHTS | DNA dC->dU-editing enzyme APOBEC-3G (Homo sapiens), Q9HC16 | 330,000 compounds, 0.28% hits | recombinant A3G, ssDNA deamination FAM/TAMRA fluorescence | inhibition, % at 20 µM;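 active = inhibition of at least 40% at 20 µM, with no more than 30% in the related APOBEC3A deaminase screen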;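 also: plate controls were DMSO wells with A3G for no effect and wells lacking A3G enzyme for full effect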
Target sequence (Q9HC16 whole entry, looked up): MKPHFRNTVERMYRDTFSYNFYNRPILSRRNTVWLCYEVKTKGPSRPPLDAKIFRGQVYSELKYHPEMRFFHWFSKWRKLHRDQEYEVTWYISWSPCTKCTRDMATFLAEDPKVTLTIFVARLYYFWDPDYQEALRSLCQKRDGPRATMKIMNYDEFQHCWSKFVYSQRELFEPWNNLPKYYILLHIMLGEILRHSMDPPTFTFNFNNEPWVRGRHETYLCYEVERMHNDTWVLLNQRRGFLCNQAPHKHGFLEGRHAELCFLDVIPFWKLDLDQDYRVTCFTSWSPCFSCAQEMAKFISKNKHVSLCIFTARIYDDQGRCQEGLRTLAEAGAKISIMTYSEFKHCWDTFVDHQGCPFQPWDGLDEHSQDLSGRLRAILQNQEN
AHR act: AHR activators, primary screen, cell-based, luminescence, luciferase reporter, human | AID 2796, 2010 | AHR-responsive luciferase reporter cells | 320,000 compounds, 2.5% hits | activation, % at 5 µM; in the data active = activation above about 47%;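 also: 0% = vehicle wells and 100% = reference agonist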
APOBEC3A inh: APOBEC3A ssDNA deaminase inhibitors, primary screen, selectivity assay for APOBEC3G inhibitor project, biochemical, FAM/TAMRA oligo cleavage fluorescence | DNA dC->dU-editing enzyme APOBEC-3A (Homo sapiens), P31941 | recombinant A3A, FAM/TAMRA ssDNA deamination fluorescence | inhibition, % at 20 µM | 330,000 compounds, 0.41% hits | AID 493011, 2011;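 active = at least 40% inhibition at 20 µM here, with at most 30% in a related deaminase screen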;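 also: plate controls were A3A with DMSO for no effect and wells lacking A3A enzyme for full effect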
Target sequence (P31941 whole entry, looked up): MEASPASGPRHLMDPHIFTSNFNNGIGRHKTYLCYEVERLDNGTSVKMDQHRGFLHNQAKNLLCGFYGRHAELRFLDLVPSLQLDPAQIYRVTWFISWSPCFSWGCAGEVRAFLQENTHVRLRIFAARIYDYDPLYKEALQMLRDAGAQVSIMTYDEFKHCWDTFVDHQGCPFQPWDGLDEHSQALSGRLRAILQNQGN
NTR1 ag: agonists of human NTR1, primary screen, imaging, U2OS cells, beta-arrestin-GFP, high content; Neurotensin receptor type 1 (Homo sapiens), P30989; NTR1-U2OS beta-arrestin-GFP spot imaging, agonist mode; activation, % at 20 µM; 330,000 compounds, 0.17% hits; AID 493036, 2011;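 active = activation at or above 40% of the spot to cytoplasm intensity ratio, with at least 20 cells analyzed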;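 also: 0% = DMSO without peptide and 100% = 100 nM NTR1 peptide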
Numbers without * were called inactive.

`O=C1C=C(Nc2ccccc2O)c2ccccc2C1=O` gave APOBEC3G inh 1, AHR act 72*, APOBEC3A inh 2 and NTR1 ag -1.
For CCOc1cc(C(=O)Nc2cccnc2)cc(OCC)c1OCC the results were APOBEC3G inh -11, AHR act 73*, APOBEC3A inh -5 and NTR1 ag 0.
CC(C)(C)OC(=O)C[C@H]1C/C=C\C[C@H](CC(=O)N[C@H](CO)Cc2ccccc2)C(=O)N2CCC[C@@H]2COC1=O was read as APOBEC3G inh 5, AHR act 1, APOBEC3A inh 3 and NTR1 ag 4.
`C(=N\n1cnnc1)/c1cccc(OCCOc2ccccc2)c1` gave APOBEC3G inh -6, AHR act 64*, APOBEC3A inh -2 and NTR1 ag 1.
`Cc1c(C(=O)OC(C)C(=O)N(C)Cc2ccccc2)oc2ccccc12` (configuration not stated) gave APOBEC3G inh -4, AHR act 4, APOBEC3A inh -2 and NTR1 ag 1.
Screening COc1ccc(CCC(=O)Nc2cccc(S(=O)(=O)N3CCCC3)c2)cc1OC returned APOBEC3G inh -7, AHR act 1, APOBEC3A inh 0 and NTR1 ag 2.
Screening N#Cc1cc2c(N)c(C(=O)Nc3ccccc3)sc2nc1N returned APOBEC3G inh 16, AHR act 64*, APOBEC3A inh -3 and NTR1 ag -2.
Screening Cc1cc(C)nc(Nc2nc(C)c3cc4c(cc3n2)OCO4)n1 returned APOBEC3G inh 0, AHR act 49*, APOBEC3A inh -1 and NTR1 ag -2.
Screening Nc1c(C(=O)N/N=C/c2ccc(F)cc2)oc2nc(-c3ccccc3)cc(-c3ccco3)c12 returned APOBEC3G inh -4, AHR act 57*, APOBEC3A inh -3 and NTR1 ag 4.
For CCCCNc1ccc(S(N)(=O)=O)cc1[N+](=O)[O-] the results were APOBEC3G inh -2, AHR act -6, APOBEC3A inh 2 and NTR1 ag 6.
COc1ccc2cc(C(c3nnnn3C3CCCC3)N3CCOCC3)c3nnnn3c2c1 (configuration not stated) was read as APOBEC3G inh -5, AHR act 1, APOBEC3A inh -2 and NTR1 ag 2.
CCC1(C)OC(=O)N2CCc3c(C)[nH]c4c(C)ccc(c34)C21C (configuration not stated) was read as APOBEC3G inh -8, AHR act 62*, APOBEC3A inh -8 and NTR1 ag -1.
Screening Cc1cc(C)c2cc(C(=O)Nc3ccccc3)[nH]c2c1 returned APOBEC3G inh -6, AHR act 47*, APOBEC3A inh -4 and NTR1 ag 2.
`C(=N\Nc1nc2ccccc2s1)/c1ccc2c(c1)OCO2` gave APOBEC3G inh -8, AHR act 112*, APOBEC3A inh -7 and NTR1 ag 9.
For Cc1cc2nc(/N=C(\N)NC(=O)C(C)C)nc(C)c2cc1C the results were APOBEC3G inh 5, AHR act 41, APOBEC3A inh -2 and NTR1 ag 5.
Screening CCOc1cc(C(=O)Nc2cc(C)on2)cc(OCC)c1OCC returned APOBEC3G inh -5, AHR act 64*, APOBEC3A inh -4 and NTR1 ag -1.
COc1ccc(Nc2nc(N3CCCC3)c3ccccc3n2)cc1 was read as APOBEC3G inh -4, AHR act 50*, APOBEC3A inh 3 and NTR1 ag 15.
For CCC(=O)Nc1ccc(/C(C)=N\NC(=O)c2ccc(C)s2)cc1 the results were APOBEC3G inh 2, AHR act 54*, APOBEC3A inh -1 and NTR1 ag -3.
COc1cccc(CNC(=O)CSc2nc(=O)n(Cc3ccncc3)c3c2CCC3)c1 was read as APOBEC3G inh -6, AHR act 1, APOBEC3A inh -1 and NTR1 ag -2.
CC1(c2ccc3ccccc3c2)NC(=O)N(CC(=O)Nc2cccc(S(=O)(=O)N3CCOCC3)c2)C1=O (configuration not stated) was read as APOBEC3G inh -2, AHR act 49*, APOBEC3A inh -2 and NTR1 ag 0.
`CCC(C)c1ccc(Nc2ncccc2C#N)cc1` (configuration not stated) gave APOBEC3G inh -3, AHR act 61*, APOBEC3A inh -1 and NTR1 ag 4.
`Cc1ccc(CC2CC(=O)N(c3cc(Cl)ccn3)C2=O)cc1` (configuration not stated) gave APOBEC3G inh 10, AHR act 1, APOBEC3A inh 1 and NTR1 ag 1.
`Cn1nc(C(=O)Nc2ccc(Br)cc2)cc1C(=O)Nc1ccc(Br)cc1` gave APOBEC3G inh -3, AHR act 65*, APOBEC3A inh -5 and NTR1 ag -1.
For COc1ccccc1NC(=O)c1cc2ccccc2o/c1=N\O the results were APOBEC3G inh -5, AHR act 67*, APOBEC3A inh -4 and NTR1 ag 22.
Screening Nc1[nH]n(-c2ccccc2)c(=O)c1N=Nc1ccc2c(c1)OCO2 returned APOBEC3G inh 0, AHR act 121*, APOBEC3A inh 3 and NTR1 ag 2.
For CN(C)CCN(C(=O)/C=C/c1cccs1)c1nc2ccc(F)cc2s1 the results were APOBEC3G inh -7, AHR act 49*, APOBEC3A inh 3 and NTR1 ag 1.
`Cc1ccc(/C=N/NC(=O)c2cc(C)oc2C)cc1` gave APOBEC3G inh -5, AHR act 43, APOBEC3A inh -3 and NTR1 ag -1.
For Cn1ncc2c(Nc3ccc(O)cc3)nc(Cl)nc21 the results were APOBEC3G inh -6, AHR act 2, APOBEC3A inh -1 and NTR1 ag -1.
For CCC(CC)C(=O)Nc1cccc(/C(C)=N\NC(=O)c2ccc(C)s2)c1 the results were APOBEC3G inh -4, AHR act 6, APOBEC3A inh -1 and NTR1 ag 2.
COc1ccc(OCC(=O)Nc2ccccc2C(=O)Nc2ccc(C(=O)O)cc2)cc1 was read as APOBEC3G inh 0, AHR act 4, APOBEC3A inh 4 and NTR1 ag 1.
Nc1ccc2oc(-c3ccccc3Cl)nc2c1 was read as APOBEC3G inh -7, AHR act -12, APOBEC3A inh 5 and NTR1 ag 2.
For COc1ccc(-c2cc(C(=O)N3CCN(c4ccccc4)CC3)c3ccccc3n2)cc1OC the results were APOBEC3G inh -7, AHR act 77*, APOBEC3A inh -3 and NTR1 ag 5.
`COC(=O)c1ccc(/C=C2\Oc3ccccc3NC2=O)cc1` gave APOBEC3G inh -8, AHR act 8, APOBEC3A inh 0 and NTR1 ag 2.
For CNc1ccccc(-c2ccc3ccccc3n2)c1=O the results were APOBEC3G inh -11, AHR act 50*, APOBEC3A inh 2 and NTR1 ag -1.
`CN(C)c1ccc(N=Cc2nc(-c3ccccc3)oc2OC(=O)c2ccccc2)cc1` gave APOBEC3G inh 6, AHR act 49*, APOBEC3A inh 0 and NTR1 ag 2.
`O=C(c1ccccc1)n1ccc2ccccc21` gave APOBEC3G inh 0, AHR act 62*, APOBEC3A inh 6 and NTR1 ag 0.
